Results reported in PubChem BioAssay AID628 (Vanderbilt High Throughput Screening Facility, 2007).
In all, about 64,000 compounds went through this assay and about 2,200 (3.4%) were called active.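 The calls were made as follows: active = calcium fluorescence response, raw or row-and-column corrected B-score, differing from the plate sample mean either way at a set confidence level, mostly lower; inactive = the rest.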 This excerpt belongs to a sample that is enriched for actives.

The molecules below were run against Muscarinic acetylcholine receptor M1 (Rattus norvegicus) (UniProt P08482) (assay: antagonists of rat M1 muscarinic receptor (AID 628)). Conditions: CHO-M1 cells, Fluo-4 calcium, ACh EC80 antagonist mode; at 10 µM; active compounds read low.
Chain of Muscarinic acetylcholine receptor M1 (Rattus norvegicus) (P08482 whole entry, looked up): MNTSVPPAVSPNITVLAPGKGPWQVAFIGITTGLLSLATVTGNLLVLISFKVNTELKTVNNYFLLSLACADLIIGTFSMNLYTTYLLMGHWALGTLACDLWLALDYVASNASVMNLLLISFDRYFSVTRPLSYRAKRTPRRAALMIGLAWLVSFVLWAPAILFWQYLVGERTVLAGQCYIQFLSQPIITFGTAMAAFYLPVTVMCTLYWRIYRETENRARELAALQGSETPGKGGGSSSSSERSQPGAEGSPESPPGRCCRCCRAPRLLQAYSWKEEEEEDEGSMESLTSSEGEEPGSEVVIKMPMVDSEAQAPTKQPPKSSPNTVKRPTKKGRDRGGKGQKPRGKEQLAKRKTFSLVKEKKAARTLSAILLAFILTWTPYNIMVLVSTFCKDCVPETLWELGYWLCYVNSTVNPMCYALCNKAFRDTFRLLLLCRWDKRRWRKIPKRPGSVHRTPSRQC
In the case of `CCOc1ccccc1N=C1NC(=O)CS1`, the B-score is reported as 0.266 (inactive).
For `O=C1c2ccncc2C(=O)N1C1CCCCC1`, the B-score was -0.0556 (inactive).
For `C=CCn1c(=N)n(CC(O)COc2ccc(OC)cc2)c2ccccc21` (configuration not stated), the B-score was 0.0139 (inactive).
With `CC(C)NS(=O)(=O)c1ccc(NC(=O)c2cccnc2)cc1` the B-score was 1.03 (inactive).
In the case of `Cn1c(=NC(=O)C2CC2)sc2cc(F)cc(F)c21`, the B-score is reported as -2.24 (inactive).
In the case of `CC(C)N1C(=O)C2C(C(=O)NC3CCCCC3)C3C=CC2(O3)C1C(=O)NC1CCCC1` (configuration not stated), the B-score is reported as -0.055 (inactive).
`Cn1c(=O)[nH]c(=O)c2c1nc(N1CCCCCC1)n2CC(=O)c1ccccc1` was tested, and the B-score was 0.41 (inactive).
For `CC(=O)Nc1cccc(NC(=O)c2c(-c3ccccc3)noc2C)c1`, the B-score was 0.424 (inactive).
`CC(=O)Oc1cc2c(C(=O)NCCN3CCOCC3)c(C)oc2c2ccccc12` was tested, and the B-score was -0.671 (inactive).
`Cc1ccc(C)c(NC(=O)CSc2nnc(Cc3cccn3C)n2-c2ccc(F)cc2)c1` was tested, and the B-score was 0.873 (inactive).
For `c1ccc(CCN2CN=C(Nc3nc4ccccc4o3)NC2)cc1`, the B-score was 0.0039 (inactive).
In the case of `COc1ccc(OCC(=O)N2CCOCC2)cc1`, the B-score is reported as -0.0545 (inactive).
For `COc1ccc(C2C(C#N)=C(N)Oc3cc(N)ccc32)cc1OC` (configuration not stated), the B-score was 0.645 (inactive).
With `CCOC(=O)c1c(C)[nH]c(C(=O)COc2ccc3c(c2)OCO3)c1C` the B-score was -0.104 (inactive).
For `Cc1ccc(S(=O)(=O)N2CCC(N3CCCCCC3)CC2)cc1`, the B-score was -0.781 (inactive).
`O=C(Oc1cccnc1)c1cc2ccccc2oc1=O` was tested, and the B-score was -1.49 (inactive).
In the case of `Cc1cccn2c(=O)c3cc(C(=O)N4COCC4(C)C)n(C)c3nc12`, the B-score is reported as -0.585 (inactive).
With `CCC(C)(C(=O)NC1CCCC1)N(C(=O)CNC(C)=O)c1ccc(C)cc1` (configuration not stated) the B-score was 0.0894 (inactive).
With `CCn1c(=N)n(CC(=O)c2cccc(OC)c2)c2ccccc21` the B-score was -6.64 (active).
For `CCn1c(SCC(=O)Nc2ccccc2F)nc2c(c1=O)SC(C)C2` (configuration not stated), the B-score was -0.377 (inactive).
In the case of `Cc1ccccc1OCC(=O)Nc1ccc(N2CCN(C(=O)C(C)C)CC2)c(Cl)c1`, the B-score is reported as -1.61 (inactive).
`CC1CCc2c(sc3c2C2=NS(=O)(=O)CCN2C=N3)C1` (configuration not stated) was tested, and the B-score was -0.133 (inactive).
`CCOC(=O)c1ccc(N2C(=O)CC(N3CCC(C(=O)OCC)CC3)C2=O)cc1` (configuration not stated) was tested, and the B-score was -0.522 (inactive).
With `CCN1CCCC1CNC(=O)c1cc2c(=O)n(C)c3ccccc3c2n1C` (configuration not stated) the B-score was -1.39 (inactive).
With `COc1ccccc1N=C1SC(C)CN1C(=O)C1CCC1` (configuration not stated) the B-score was 0.0033 (inactive).
`CCN1C(=O)c2cccc3c(N)ccc1c23` was tested, and the B-score was -0.102 (inactive).
For `COc1ccc(NC(C)=O)cc1NC(=O)CN1CCN(C2c3ccccc3-c3ccccc32)CC1`, the B-score was 0.0245 (inactive).
In the case of `CCOc1cccc(C(=O)Nc2cccnc2)c1`, the B-score is reported as 1.02 (inactive).
For `c1ccc2[nH]c(-c3nc4ccccc4[nH]3)nc2c1`, the B-score was 0.625 (inactive).
For `COC(=O)c1ccc(NC(=O)CN(c2ccc(C)cc2)S(=O)(=O)c2c(C)n[nH]c2C)cc1`, the B-score was -1.39 (active).
With `CC(=O)C1=C(O)C(=O)N(c2ccc(S(N)(=O)=O)cc2)C1c1ccccc1F` (configuration not stated) the B-score was -0.56 (inactive).
For `COC(=O)c1cn(-c2ccccc2)nc1-c1cccnc1`, the B-score was -0.00204 (inactive).
`CC12CCC(C(=O)N(CCC#N)CCC#N)(CC1=O)C2(C)C` (configuration not stated) was tested, and the B-score was 0.00852 (inactive).
With `CCc1ccc(N2CC(C(=O)NC3=NCCS3)CC2=O)cc1` (configuration not stated) the B-score was -0.382 (inactive).
`CCOC(=O)C1CCN(C(=O)c2oc3ccc(S(=O)(=O)N4CCCCCC4)cc3c2C)CC1` was tested, and the B-score was -0.942 (inactive).
With `CCOC(=O)N1CC=C2C(C#N)=C(N)C(C#N)(C#N)[C@H](c3cccs3)[C@H]2C1` the B-score was 0.673 (inactive).
With `CCOC(=O)C1CCCN(C(=O)C2CCN(c3nnc(-n4cccc4)s3)CC2)C1` (configuration not stated) the B-score was -0.147 (inactive).
With `OC(COc1ccccc1)Cn1cc(Br)cn1` (configuration not stated) the B-score was -0.268 (inactive).
`COC(=O)Cc1cc(=O)n(-c2nc3ccccc3s2)[nH]1` was tested, and the B-score was 0.181 (inactive).
In the case of `COc1ccc(-c2nn3c(-c4ccccc4)nnc3s2)cc1OC`, the B-score is reported as -1.59 (inactive).
`Cc1cc2c(cc1C)NC(c1ccccn1)C1=C(CC(C)(C)CC1=O)N2` (configuration not stated) was tested, and the B-score was 2.52 (active).
In the case of `O=C(CCn1c(=O)[nH]c2ccccc2c1=O)NCCCN1CCN(c2cccc(Cl)c2)CC1`, the B-score is reported as -1.14 (inactive).
With `Cc1ccc(C)c(N(CC(=O)NCc2ccco2)C(=O)CCC(=O)Nc2ccccn2)c1` the B-score was 0.211 (inactive).
With `O=C(CN1CCOCC1)Nc1c2c(nc3c1CCC3)CCC2` the B-score was -0.251 (inactive).
In the case of `C=C(C)Cn1c(N2CCCC2)nc2c1c(=O)[nH]c(=O)n2C`, the B-score is reported as -2.42 (active).
With `N#CC(C(=O)c1ccc(S(=O)(=O)N2CCCCCC2)cc1)c1nc2ccccc2[nH]1` (configuration not stated) the B-score was -4.04 (active).
With `COC(=O)c1ccc(NC(=O)C(C)N2C(=O)c3ccccc3C2=O)cc1` (configuration not stated) the B-score was 0.608 (inactive).
In the case of `COC(=O)Nc1c(C)n(C)n(-c2ccccc2)c1=O`, the B-score is reported as -0.678 (inactive).
For `Cc1cccn2c(=O)c3cc(C#N)c(=O)n(CCCN4CCOCC4)c3nc12`, the B-score was -0.356 (inactive).
In the case of `CCCOc1ccc(C2c3c(oc4cc(C)c(C)cc4c3=O)C(=O)N2CCCN2CCOCC2)cc1` (configuration not stated), the B-score is reported as -2.07 (inactive).
For `CN1CCN(CC(=O)Nc2sc3c(c2C#N)CCC(C(C)(C)C)C3)CC1` (configuration not stated), the B-score was -2.38 (active).
For `COc1ccccc1N1CCN(Cc2ccc(OC)c3ccccc23)CC1`, the B-score was 0.229 (inactive).
For `COC(=O)c1cc(Cl)c(NC(=O)c2ccco2)cc1OC`, the B-score was 0.0739 (inactive).
For `Cc1cc(Cl)c(S(=O)(=O)NCc2cccnc2)cc1OCC(N)=O`, the B-score was 0.63 (inactive).
With `Nc1nnc(SCCN2C(=O)c3ccccc3S2(=O)=O)s1` the B-score was 2.64 (active).
For `Cc1ccc(-c2noc(CCC(N)=O)n2)cc1`, the B-score was 0.182 (inactive).
`CCOc1cccc(-c2nn3c(-c4ccccn4)nnc3s2)c1` was tested, and the B-score was -0.924 (inactive).
With `CC1CCCN(Cc2nc3c(c(=O)n(C)c(=O)n3C)n2Cc2cccc3ccccc23)C1` (configuration not stated) the B-score was 0.779 (inactive).
For `COc1cc(OC)c(C(=O)NC2CC(C)(C)NC(C)(C)C2)cc1OC`, the B-score was -2.14 (active).
In the case of `CCC(=O)c1ccc(OCC(O)CN2C(=O)NC(C)(C)C2=O)cc1` (configuration not stated), the B-score is reported as 0.82 (active).
With `O=C(c1ccco1)N1CCN=C1SCc1cccc(Cl)c1` the B-score was -2.85 (active).
For `c1ccc(-c2cc(-c3nnc4sc(-c5ccccn5)nn34)[nH]n2)cc1`, the B-score was -2.66 (active).
